# Measurements: PubChem BioAssay (NCATS)
# Values joined by “and” are separate entries in the source; they are usually repeats but may differ in a detail not shown here. Equal entries are not always repeated. Records with an inconclusive call do not appear. Entries that show only a call come without a potency. Active and inactive are the calls of the source. Unless noted, calls follow the shape of the dose curve; as a rule, active = well fitted curve in the direction sought with a large enough effect; inconclusive = small, poorly fitted or top-dose-only effect, or another doubt; inactive = no such curve, though single readings can be large; an effect the other way counts as inactive or inconclusive.
# Experiments:
# [1] = Cell Viability - Jurkat (AID 426;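 active = dose-dependent loss of cell ATP signal giving a full or clear fitted curve, ranked by lower potency value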;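 also: potency is read from the fitted curve at half-maximal effect; cells exposed to compound for 40 hours at 37 °C before ATP read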); conditions: qHTS
# Outline: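 Cytotoxicity taken as drop in cellular ATP (CellTiter-Glo luminescence, 20 min room temperature) after 40 hr, 37C treatment of 5000 Jurkat Clone E6-1 cells per well; concentration-response fitted with Hill equation for AC50.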
# [2] = Cell Viability - N2a (AID 540); conditions: N2a mouse neuroblastoma cell viability; activity change, negative = cytotoxicity: at 92.2 µM (top of the series); also: nearly all actives have a fitted effect of over 45% in size
# Outline: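 CellTiter-Glo ATP luminescence, read 20 min after reagent at room temperature, reported viability following 40 h compound treatment at 37 °C. N2a mouse neuroblastoma cells seeded 1500/well; Hill equation gave AC50.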
# [3] = Cell Viability - SH-SY5Y (AID 544); conditions: SH-SY5Y neuroblastoma cell viability; viability change, negative = cytotoxic: at 92.2 µM (top of the series);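 also: cells exposed to compound for 40 hours; nearly all actives have a fitted effect of over 55% in size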
# Outline: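 Cytotoxicity measured via ATP-dependent luciferase luminescence (CellTiter-Glo) following 40 h, 37 °C exposure of 1500 SH-SY5Y cells per well. Concentration-response data were fitted with the standard Hill equation to give AC50.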
# [4] = Cellular Toxicity (caspase-3) H-4-II-E (AID 663); conditions: Potency: caspase-3 activation;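 also: cells exposed to compound for 16 hr before readout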
# Outline: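 Caspase 3/7 activation measured by luminescent aminoluciferin substrate cleavage after 16 hr compound treatment of H-4-II-E cells in complete medium. Increase normalized between DMSO (basal) and 100 uM tamoxifen (100%); Hill-equation AC50 from concentration-response.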
# [5] = Cellular Toxicity (caspase-3) NIH 3T3 (AID 666);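 also: caspase signal read after 16 h compound exposure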
# Outline: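 Caspase-Glo 3/7 luminescence reported caspase activation in 1000 NIH 3T3 cells/well after 16 h compound exposure at 37 C. DMSO set basal and 100 uM tamoxifen set 100% stimulation; concentration-response modeled with the Hill equation for AC50.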
# [6] = MultiTox-Fluor Cytotoxicity Assay - LYMP1-001 - Live Cells (AID 947)
# [7] = Cell Viability - LYMP2-004 (AID 966); also: nearly all actives have a fitted effect of over 65% in size; also: potency is read from the fitted curve at half-maximal effect
# Outline: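 AC50 values come from Hill modelling of concentration-dependent loss of intracellular ATP, measured by CellTiter-Glo luminescence. Human LYMP2-004 lymphoblastoid cells (2500/well) were exposed to compound for 24 h at 37 C.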
# [8] = Cell Viability - LYMP2-019 (AID 973); also: nearly all actives have a fitted effect of over 55% in size; also: potency is read from the fitted curve at half-maximal effect
# Outline: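 AC50 values come from Hill-equation fits of luminescent intracellular ATP (CellTiter-Glo, 30 min, room temperature) following 24 h compound exposure at 37 C. Cells: LYMP2-019 lymphoblastoid line, 2500 per well, in complete culture medium.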
# [9] = Cell Viability - LYMP2-025 (AID 976)
# Outline: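 Cytotoxicity read as loss of intracellular ATP (luciferase luminescence) after 24 h compound treatment at 37 C. Uses LYMP2-025 lymphoblastoid cells in 1536-well format; Hill-equation modelling gives AC50; tetraoctylammonium bromide as positive control.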
# [10] = Cell Viability - LYMP2-012 (AID 982);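 also: cellular ATP by luciferase luminescence where a drop means cytotoxicity; cells exposed to compound for one day before reading; nearly all actives have a fitted effect of over 55% in size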; also: potency is read from the fitted curve at half-maximal effect
# [11] = Cell Viability - LYMP2-014 (AID 983); also: nearly all actives have a fitted effect of over 50% in size
# Outline: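 Intracellular ATP loss, read by luciferase luminescence, measures acute cytotoxicity after 24 h compound exposure of lymphoblastoid LYMP2-014 cells (2500/well, 37 C). Concentration-response data fitted to the Hill equation for AC50.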
# [12] = Cell Viability - LYMP2-016 (AID 984); also: nearly all actives have a fitted effect of over 55% in size; also: potency is read from the fitted curve at half-maximal effect
# Outline: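 qHTS, 1536-well: 2500 LYMP2-016 cells/well, 5 hr 37 C, compound added, 24 hr 37 C, CellTiter-Glo 30 min RT, luminescence. Tetraoctylammonium bromide positive control. AC50 via Hill fit.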
# [13] = Cell Viability - LYMP2-018 (AID 985); also: nearly all actives have a fitted effect of over 50% in size; also: potency is read from the fitted curve at half-maximal effect
# Outline: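 Viability read as CellTiter-Glo luminescence (cellular ATP) after 24 hr compound exposure at 37 C of 2500 LYMP2-018 lymphoblastoid cells/well, pre-plated 5 hr. Hill-equation modelling gave AC50.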
# [14] = Cell Viability - LYMP2-026 (AID 989); also: nearly all actives have a fitted effect of over 50% in size
# Outline: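 Cytotoxicity read as ATP-dependent luminescence (CellTiter-Glo, 30 min room temperature) after 24 h compound treatment at 37 C. LYMP2-026 lymphoblastoid line seeded at 2500 cells/well; AC50 derived by standard Hill equation.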
# [15] = molecular target: Peroxisome proliferator-activated receptor gamma (Homo sapiens) (UniProt P37231); test: qHTS assay for small molecule agonists of peroxisome proliferator-activated receptor gamma signaling (AID 588536; active = well fitted curve in the direction sought with a large enough effect in the signal ratio, with a control signal flat, not every such curve was filed as active; the % refers to the signal ratio)
# Peroxisome proliferator-activated receptor gamma (Homo sapiens), sequence (P37231 whole entry, looked up): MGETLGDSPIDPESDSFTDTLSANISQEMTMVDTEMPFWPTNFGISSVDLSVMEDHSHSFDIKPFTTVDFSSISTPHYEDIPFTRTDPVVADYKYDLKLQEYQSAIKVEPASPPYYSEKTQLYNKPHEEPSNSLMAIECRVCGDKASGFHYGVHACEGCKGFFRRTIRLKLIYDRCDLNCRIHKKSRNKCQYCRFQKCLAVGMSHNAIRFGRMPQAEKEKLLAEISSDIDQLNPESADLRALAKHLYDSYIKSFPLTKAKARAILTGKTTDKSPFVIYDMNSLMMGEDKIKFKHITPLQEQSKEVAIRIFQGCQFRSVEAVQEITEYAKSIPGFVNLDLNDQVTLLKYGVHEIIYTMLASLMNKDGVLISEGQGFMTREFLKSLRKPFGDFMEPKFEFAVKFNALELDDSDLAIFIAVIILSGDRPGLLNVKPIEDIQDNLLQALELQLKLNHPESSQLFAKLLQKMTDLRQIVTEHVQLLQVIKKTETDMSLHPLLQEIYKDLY
# Outline: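 Cells were plated and held 6–6.5 h at 37 C, then compounds were added as a titration series. After a further 16 h, CCF4 dye was loaded for 2 h at room temperature and emission at 460/530 nm recorded.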
# [16] = qHTS assay for small molecule antagonists of retinoid X receptor alpha signaling (AID 588546); conditions: HEK293T RXRa-UAS-bla, beta-lactamase ratio, antagonist mode; measured here: W530 green channel, cytotoxicity proxy;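 also: cells stimulated with 9-cis-retinoic acid as agonist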
# Outline: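 Beta-lactamase reporter inhibition, read as CCF4 fluorescence ratio (ex 405, em 460/530 nm) after 2 h at RT. HEK293T UAS-bla cells, 2500/well, were stimulated with 9-cis-RA at 500 or 100 nM final alongside test compound for 18 h at 37 C.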
# [17] = molecular target: Thyroid hormone receptor beta (Homo sapiens) (UniProt P10828); test: qHTS assay for small molecule antagonists of thyroid hormone receptor beta signaling (AID 588547; active = well fitted inhibition curve with a large enough effect in the signal ratio, with a control signal flat, not every such curve was filed as active; the % refers to the signal ratio;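 also: cells stimulated with 0.4 nM T3 agonist during compound exposure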); conditions: TR-UAS-bla HEK293, beta-lactamase ratio, antagonist mode, 18 h
# Thyroid hormone receptor beta (Homo sapiens), sequence (P10828 whole entry, looked up): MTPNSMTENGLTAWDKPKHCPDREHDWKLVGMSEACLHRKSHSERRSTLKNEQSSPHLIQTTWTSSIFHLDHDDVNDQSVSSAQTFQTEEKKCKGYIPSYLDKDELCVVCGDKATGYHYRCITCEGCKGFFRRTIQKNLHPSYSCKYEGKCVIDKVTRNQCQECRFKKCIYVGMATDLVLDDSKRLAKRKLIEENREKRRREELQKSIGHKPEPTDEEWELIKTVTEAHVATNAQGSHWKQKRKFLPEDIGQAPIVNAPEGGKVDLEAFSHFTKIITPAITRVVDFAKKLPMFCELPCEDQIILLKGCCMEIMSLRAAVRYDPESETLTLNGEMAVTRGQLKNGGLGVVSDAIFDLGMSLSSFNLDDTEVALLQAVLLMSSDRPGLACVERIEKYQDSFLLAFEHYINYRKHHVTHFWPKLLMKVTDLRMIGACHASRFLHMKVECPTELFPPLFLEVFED
# Outline: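 Inhibition of T3-driven (0.4nM final) beta-lactamase reporter activity was measured over 0.59 nM to 92 uM compound after 18 h at 37 C. The cells were GripTite HEK293 TR-UAS-bla in charcoal/dextran-stripped serum, with CCF4 ratio read-out and IC50 from Hill fits.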
# [18] = molecular target: Tumor necrosis factor (Homo sapiens) (UniProt P01375); test: qHTS assay to identify small molecules that stimulate Tumor Necrosis Factor-alpha (TNF-alpha) secretion (AID 651757; active = well fitted curve in the direction sought with a large enough effect in the signal ratio; the % refers to the signal ratio)
# Tumor necrosis factor (Homo sapiens), sequence (P01375 whole entry, looked up): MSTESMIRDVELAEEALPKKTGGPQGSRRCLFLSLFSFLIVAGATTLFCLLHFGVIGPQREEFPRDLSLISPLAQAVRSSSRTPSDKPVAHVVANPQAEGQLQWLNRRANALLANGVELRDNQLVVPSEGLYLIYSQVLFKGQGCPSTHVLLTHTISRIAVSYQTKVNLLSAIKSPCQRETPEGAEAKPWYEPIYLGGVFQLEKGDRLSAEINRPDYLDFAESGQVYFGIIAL
# Outline: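 Secreted TNF-alpha quantified by TR-FRET sandwich of two labeled anti-TNF-alpha antibodies, incubated 3 hr at room temperature. Preceded by 17 hr, 37 C compound treatment of THP-1 cells at 3000 cells/well.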
# [19] = molecular target: Nuclear receptor subfamily 1 group I member 2 (Rattus norvegicus) (UniProt Q9R1A7); test: qHTS assay for small molecule activators of the rat pregnane X receptor (rPXR) signaling pathway (AID 651751; call rule not given here); conditions: rPXR reporter cells, luciferase (One-Glo), 24 h
# Nuclear receptor subfamily 1 group I member 2 (Rattus norvegicus), sequence (Q9R1A7 whole entry, looked up): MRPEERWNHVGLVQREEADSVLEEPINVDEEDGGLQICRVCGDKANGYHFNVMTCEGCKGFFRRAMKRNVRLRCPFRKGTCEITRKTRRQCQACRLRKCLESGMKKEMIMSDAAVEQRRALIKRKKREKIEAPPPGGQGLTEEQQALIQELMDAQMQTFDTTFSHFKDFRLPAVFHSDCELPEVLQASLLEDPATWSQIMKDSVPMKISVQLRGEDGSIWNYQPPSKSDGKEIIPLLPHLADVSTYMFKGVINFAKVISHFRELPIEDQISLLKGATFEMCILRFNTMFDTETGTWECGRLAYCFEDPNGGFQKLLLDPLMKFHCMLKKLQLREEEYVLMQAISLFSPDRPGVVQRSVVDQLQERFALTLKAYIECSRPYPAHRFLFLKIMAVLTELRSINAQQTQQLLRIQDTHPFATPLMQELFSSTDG
SMILES,Potency [1],Potency [2],Potency [3],Potency [4],Potency [5],outcome [6],Potency [7],Potency [8],Potency [9],Potency [10],Potency [11],Potency [12],Potency [13],Potency [14],outcome [15],max response [16],activity change % (negative = inhibition) [17],outcome [18],max response [19]
O=c1ccc(=O)[nH][nH]1,> 92 µM (inactive),inactive,inactive,inactive,inactive,inactive,inactive,inactive,inactive,inactive,inactive,inactive,inactive,inactive,inactive,-4.32% and 8.97%,-3.55% (inactive),inactive,0.0495% (inactive) and -4.15% (inactive)
CN(C)C(=O)Cl,> 92 µM (inactive),inactive,inactive,inactive,inactive,inactive,inactive,inactive,inactive,inactive,inactive,inactive,inactive,inactive,inactive,3.53%,-23.4% (inactive),inactive,-2.26% (inactive)
C=CC#N,> 92 µM (inactive),inactive,inactive,inactive,inactive,inactive,inactive,inactive,inactive,inactive,inactive,inactive,inactive,inactive,inactive,-3.06%,-5.45% (inactive),inactive,-2.96% (inactive)
BrCC(Br)C1CCC(Br)C(Br)C1 (stereo not drawn),> 92 µM (inactive),inactive,–,–,inactive,inactive,–,inactive,inactive,inactive,inactive,inactive,inactive,inactive,inactive,-6.79%,5.99% (inactive),inactive,-6.51% (inactive)
N#C/C(N)=C(/N)C#N,> 92 µM (inactive),inactive,inactive,inactive,inactive,inactive,inactive,inactive,inactive,inactive,inactive,inactive,inactive,inactive,inactive,-2.22%,-2.94% (inactive),inactive,-1.96% (inactive)
OC[P+](CO)(CO)CO,31.3 µM (inactive),inactive,inactive,inactive,inactive,inactive,20 µM (active),15.8 µM (active),–,15.8 µM (active),–,20 µM (active),7.94 µM (active),–,inactive,5.58% and 5.35%,-18.1% (inactive) and -15.5% (inactive),inactive,-2.2% (inactive) and -0.448% (inactive)
CCOC(=O)C1OC1(C)c1ccccc1 (stereo not drawn),> 92 µM (inactive),inactive,inactive,inactive,inactive,inactive,inactive,inactive,inactive,inactive,inactive,inactive,inactive,inactive,inactive,1.36%,6.83% (inactive),inactive,-3.02% (inactive)
COc1c(C(C)(C)C)cc([N+](=O)[O-])c(C)c1[N+](=O)[O-],> 92 µM (inactive),inactive,inactive,inactive,inactive,inactive,inactive,inactive,inactive,inactive,inactive,inactive,inactive,inactive,inactive,-1.47%,24.1% (inactive),inactive,5.88% (inactive)
COC(=O)c1ccccc1N,> 92 µM (inactive),inactive,inactive,inactive,inactive,inactive,inactive,inactive,inactive,inactive,inactive,inactive,inactive,inactive,inactive,0.965%,-1.98% (inactive),inactive,-0.835% (inactive)
CCN(CC)N=O,> 92 µM (inactive),inactive,inactive,inactive,inactive,inactive,inactive,inactive,inactive,inactive,inactive,inactive,inactive,inactive,inactive,-3.04%,–,inactive,3.34% (inactive)
